# Measured values as given in PubChem BioAssay AID1486 (The Scripps Research Institute Molecular Screening Center, 2009).
# Where “and” joins values, the source holds several entries; their conditions need not be identical. Identical values can stand only once. In all, about 220,000 compounds went through this assay and about 2,400 (1.1%) were called active.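 Rule for the calls: active = inhibition above a per-campaign cutoff, the mean inhibition of all tested compounds plus 3 SD (cut at about 27% in these data); inactive = the rest.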 Shown is part of a subset that was picked to be rich in actives.
# Assay: parental Ba/F3 cell viability inhibition, counter-screen for JAK2V617F inhibitor project, murine pro-B, CellTiter-Glo luminescence (AID 1486);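 note: 0% = DMSO wells and 100% = JAK Inhibitor I control wells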
# Conditions: CellTiter-Glo ATP luminescence, at 5.6 µM, hits give high values
row,Compound,inhibition
1,O=C(Cc1ccc2c(c1)CCCC2)Nc1ccccc1Cl,6.44% (inactive)
2,O=C(C[n+]1cc(-c2ccc(Cl)c(Cl)c2)n2c1CCC2)c1cccs1,10.5% (inactive)
3,COc1ccc(NC(=S)Nc2ccccc2Cl)cn1,9.94% (inactive)
4,CC1(C)CC(=O)C(C=NCCC2=CCCCC2)=C(O)C1,6.01% (inactive)
5,NS(=O)(=O)c1ccc(NC(=O)COC(=O)c2ccc(Cl)nc2)cc1,4.09% (inactive)
6,Cc1ccc(Oc2nc(-c3ccccn3)nc3ccccc23)cc1,-1.39% (inactive)
7,Clc1ccc(C[n+]2cc(-c3ccc(Cl)cc3)n3c2CCC3)cc1,58.9% (active)
8,COc1ccc(S(=O)(=O)NCC2CCCN(C(=O)c3occc3C)C2)cc1 (centres undefined),7.62% (inactive)
9,Cc1cc(/C=N/Nc2ccc([N+](=O)[O-])cn2)c(C)n1-c1cccc(C(=O)O)c1,-1.49% (inactive)
10,COc1ccc2nc(Nc3nc4ccc(NC(C)=O)cc4s3)sc2c1,1.76% (inactive)
11,CCOC(=O)c1ccc(NC(=O)Cn2nnc(-c3ccc(C)cc3)n2)cc1,1.76% (inactive)
12,CCCNC(=O)OC[C@H]1O[C@H](CCO/N=C/[C@@H](NS(=O)(=O)c2ccc(C)cc2)[C@H](C)/C=C/CC(=O)OC)C=C[C@@H]1Oc1ccc(OC)cc1,1.98% (inactive)
13,CCOC(=O)N1CCN(S(=O)(=O)c2ccc(C(=O)Nc3ccc(F)cc3F)cc2)CC1,53.5% (active)
14,Cc1ccc(CNC(=O)CCNC(=O)Cn2ccc3ccccc3c2=O)cc1,8.67% (inactive)
15,CC(=O)N/C(=C/c1ccc(OC(F)F)cc1)C(=O)O,6.54% (inactive)
16,CCn1c2ccccc2c2cc(NC(=O)Nc3ccc([N+](=O)[O-])cc3C)ccc21,-1.24% (inactive)
17,COc1ccc(C(=O)C[n+]2ccc(N)c(C)c2C)cc1,74.6% (active)
18,CCOC(=O)C1CN(S(=O)(=O)c2ccc(F)cc2)C1,0.24% (inactive)
19,COC(=O)C(NC(=O)c1ccc(OC)cc1)(Nc1ncc(S(=O)(=O)c2ccc([N+](=O)[O-])cc2)s1)C(F)(F)F (centres undefined),-1.49% (inactive)
20,CSc1ccc(/C=N/NC(=O)c2cccc(Cl)c2)cc1,1.81% (inactive)
21,CN1/C(=C\C(=O)c2cccnc2Cl)C(C)(C)c2ccccc21,5.33% (inactive)
22,COc1ccc(Nc2cc(Cl)ccc2C(=O)O)cn1,-9.44% (inactive)
23,Cc1ccc(/C=N/NC(=O)COc2ccccc2-c2ccccc2)cc1,83.4% (active)
24,CCOC(=O)c1ccc(NC(=O)Cn2cnc3cc(C)c(C)cc32)cc1,58.4% (active)
25,CC1(C)CC(=O)C=C(N2CCCC2)C1,-2.25% (inactive)

row,Compound,inhibition
1,CCOC(=O)C1CCN(c2ncnc3c2oc2ccc(Br)cc23)CC1,6.89% (inactive)
2,O=c1oc2ccccc2cc1-c1csc(Nc2ccc(O)cc2)n1,37.3% (active)
3,Cc1nn(-c2ccccc2)c(-n2cccc2)c1C(=O)O,7.83% (inactive)
4,Brc1ccc(-c2nn[nH]n2)cc1,0.72% (inactive)
5,Cc1ccc2nc(Nc3ccccc3O)nc(-c3ccccc3)c2c1,2.87% (inactive)
6,CCCCC(NC(=O)c1cccc(Br)c1)C(=O)O (centres undefined),0.6% (inactive)
7,CN(NC(=O)c1ccccc1F)c1nc(C(F)(F)F)nc2ccccc12,73.9% (active)
8,COc1ccc(Cl)cc1NC(=O)C(C)N1CCc2ccccc21 (centres undefined),4.67% (inactive)
9,C/C(=N\NC(=O)c1cccnc1)c1ccc(-n2ccnc2)cc1,-0.08% (inactive)
10,Clc1ccc(C[n+]2cc(-c3ccccc3)n3c2CCC3)cc1,63.7% (active)
11,COc1ccc(NC(=O)/C(Cl)=C(/Cl)S(=O)Cc2ccc(C)cc2)cn1 (centres undefined),103% (active)
12,COc1ccc(-c2csc(NC3OC(=O)c4ccccc43)n2)cc1 (centres undefined),-1.11% (inactive)
13,Cn1ccc(=Nc2ccc(NC(=O)c3ccc(N=c4ccn(C)c5ccc([N+](=O)[O-])cc45)cc3)cc2)cc1,29.7% (active)
14,CCOc1ccc(-c2nc(N)ncc2-c2ccccc2OC)c(O)c1,-0.51% (inactive)
15,CN(NC(=O)c1ccccc1)c1nc2ccccc2nc1C(F)(F)F,5.67% (inactive)
16,CC12CCC(C(=O)N(NC(=O)c3ccccc3O)C1=O)C2(C)C (centres undefined),8.25% (inactive)
17,Cc1cc(N/N=C\c2ccc(Br)cc2)nc(-n2nc(C)cc2C)n1,0.24% (inactive)
18,Cc1ccc(C2CCN(C(=S)Nc3cccc(Cl)c3)C2)cc1 (centres undefined),54% (active)
19,Cc1ccccc1-c1nc(C#N)c(NCc2ccco2)o1,11.3% (inactive)
20,O=C(NC(Nc1nc2ccc([N+](=O)[O-])cc2s1)(C(F)(F)F)C(F)(F)F)c1ccccc1,53.4% (active)
21,Cc1ccc(-c2c[n+](CC(=O)Nc3ccccc3)c3n2CCC3)cc1,0.41% (inactive)
22,C=CCOC(=O)C1=C(C)NC(SCC(=O)OCC)=C(C#N)C1c1ccc(C)cc1 (centres undefined),1.41% (inactive)
23,O=[N+]([O-])c1cccc(Nc2c3ccccc3nc3ccccc23)c1,2.06% (inactive)
24,Cc1cc(Oc2ccccc2)nc(N2CCOCC2)n1,2.47% (inactive)
25,Cc1noc(C)c1C(=O)OCC(=O)/C=C1\N(C)c2ccccc2C1(C)C,4.98% (inactive)

row,Compound,inhibition
1,Cc1ccc(C(=O)C[n+]2cc(-c3ccccc3)n3c2CCCCC3)cc1,70.7% (active) and 65.4% (active)
2,CC1(C)CC(N2CCN(C(c3ccccc3)c3ccccc3)CC2)=CC(=[N+]2CCCCC2)C1,88.5% (active)
3,CC1CCN(c2c(NCc3ccc(C(=O)NCc4ccccc4)cc3)c(=O)c2=O)CC1,-0.24% (inactive)
4,Cc1c(CCO)c(=O)n(-c2ccccc2)n1S(=O)(=O)c1ccc(F)cc1,41% (active)
5,Cc1ccc(/C=N/NC(=O)CN2CCN(Cc3ccccc3)CC2)s1,0.65% (inactive)
6,Cc1nc2ccc(C(=O)O)cc2[nH]1,-0.24% (inactive)
7,COc1ccc(-c2cc(C(F)(F)F)nc(S(C)(=O)=O)n2)cc1OC,32.3% (active)
8,CCOc1ccc(OCc2cccc(C(=O)N(CC)CC)c2)cc1,1.21% (inactive)
9,O=C(NNc1ccccn1)c1ccc(Cl)nc1,3.58% (inactive)
10,Cc1cc(C(=O)CSc2nc(N)cc(=O)[nH]2)c(C)n1CCc1ccc(Cl)cc1,6.39% (inactive)
11,Cc1cc(NC(=O)Nc2ccc(Cl)cc2)n(-c2ccccc2)n1,0.47% (inactive)
12,COc1ccc2[nH]c(C(=O)Nc3ccccc3Cl)cc2c1,-2.76% (inactive)
13,COc1cc(NS(=O)(=O)c2ccc(NC(C)=O)cc2)cc(OC)c1,6.53% (inactive)
14,COc1ccc(CS(=O)/C(Cl)=C(/Cl)C(=O)Nc2ccc(OC)nc2)cc1 (centres undefined),104% (active)
15,CCc1[nH]nc(C(=O)N2CCCC(CNS(=O)(=O)c3cccs3)C2)c1C (centres undefined),6.5% (inactive)
16,CCOC(=O)c1ccc(NC(=O)CSc2ncccn2)cc1,0.67% (inactive)
17,COc1ccc(CCNS(=O)(=O)c2ccc(C(=O)NCc3ccco3)cc2)cc1OC,3.88% (inactive)
18,CCCc1ccc(C(=O)[C@@H]2[C@@H](C(C)=O)N3c4ccc(F)cc4C=C[C@@H]3[C@@]23C(=O)Nc2ccccc23)cc1,-6.87% (inactive)
19,Cc1ccc(-n2c(C)cc(/C=N/Nc3ccc([N+](=O)[O-])cn3)c2C)c(C)c1,50.2% (active)
20,COC(=O)c1ccc(Cc2ccccc2)o1,1.87% (inactive)
21,CCOc1ccc(S(=O)(=O)Nc2ccc(S(=O)(=O)Nc3cc(OC)ccc3OC)cc2)cc1,5.24% (inactive)
22,CN(CC(=O)NC1CCCC1)S(=O)(=O)c1cnc[nH]1,-0.47% (inactive)
23,O=C(CSc1nnc(-c2cccs2)n1-c1ccccc1)NCc1ccco1,1.12% (inactive)
24,CN1/C(=C\C(=O)c2oc3ccccc3c2N)C(C)(C)c2ccccc21,10.9% (inactive)
25,Cc1ccc(C(=O)COc2cccc(NC(=O)c3ccco3)c2)cc1,95.5% (active)

row,Compound,inhibition
1,COc1cc(OC)nc(S(C)(=O)=O)n1,-0.84% (inactive)
2,CCCCNS(=O)(=O)c1ccc(S(=O)(=O)n2cnc3ccccc32)cc1,1.68% (inactive)
3,CCOc1cccc(NC(=O)Cn2nc(-c3ccc4c(c3)OCCO4)ccc2=O)c1,1.09% (inactive)
4,CN(C)c1ccc(/C=N/N(Cc2ccccc2)c2ccccc2)cc1,8.22% (inactive)
5,COc1ccc(C(=O)C2CCCN(C(=O)c3cnsn3)C2)c(C)c1 (centres undefined),-0.94% (inactive)
6,CCc1cccc(CC)c1NC(=S)NCc1ccc2[nH]c(C)cc2c1,8.67% (inactive)
7,Cc1cc(C)n(-c2cc(Oc3ccccc3)ncn2)n1,4.63% (inactive)
8,Cc1ccc(/C=N/NC(=S)Nc2cccc(S(=O)(=O)N(C)C)c2)o1,2.16% (inactive)
9,COc1cc(/C=N\Nc2ccc([N+](=O)[O-])cn2)ccc1OCC(=O)O,10.2% (inactive)
10,O=C(Nn1c(SCc2ccc([N+](=O)[O-])cc2)nc2ccccc2c1=O)c1ccc(F)cc1,-1.55% (inactive)
11,Brc1ccc2ncnc(NCc3cccnc3)c2c1,-4.51% (inactive)
12,O=C1N/C(=C/c2cccn2-c2ccccc2)C(=O)N1c1cccc(Cl)c1,52.5% (active)
13,Cc1ccc(CN(C)CC(=O)Nc2cccc([N+](=O)[O-])c2)o1,1.42% (inactive)
14,COc1cccc(CC2(CO)CCCN(Cc3nc(-c4cccs4)oc3C)C2)c1 (centres undefined),10.4% (inactive)
15,CC(C)OCCCNc1ncnc2c1[nH]c1ccc(F)cc12,69.9% (active)
16,CN1CCc2nc(SC(C(=O)O)c3ccccc3)c(C#N)c(-c3cccs3)c2C1 (centres undefined),-0.18% (inactive)
17,COc1ccc(NC(=S)NCCNC(C)=O)cc1,3.11% (inactive)
18,CN(CC(=O)Nc1cccc(F)c1)CC(=O)Nc1cccc([N+](=O)[O-])c1,3.37% (inactive)
19,Cc1ccc(NC(=O)Cn2nc(C)c3ccccc3c2=O)c(C)c1,4.31% (inactive)
20,CC1(C)CC(=O)C/C(=N\NC(=O)c2cccs2)C1,8.84% (inactive)
21,Cc1cc(C(=O)CSc2nc(N)cc(=O)[nH]2)c(C)n1-c1cccc(F)c1,4.66% (inactive)
22,Cc1ccc(-c2noc(CN3CCN(Cc4ccccc4)CC3)n2)cc1,3.84% (inactive)
23,CC(C)(C)c1ccc(Oc2ccc(N)cc2)cc1,36.8% (active)
24,Cn1c(=O)c2c(nc(N/N=C/c3cccs3)n2Cc2ccc(Br)cc2)n(C)c1=O,2.68% (inactive)
